JMJD2A Tudor: inhibitors of human JMJD2A Tudor domain; O75164; AlphaScreen JMJD2A-Tudor / H3K4me3 peptide binding; Potency, µM (doses to about 114 µM), usual class: inhibitors; actives 4.4% (n = 390,000); also: nearly all actives have a fitted effect of over 50% in size
L3MBTL1 block: inhibitors of human L3MBTL1. AlphaScreen L3MBTL1–H3K9me1 peptide binding. Potency, µM (series often up to 57.1 µM), hits mostly inhibitors. actives 0.66% (n = 230,000); also: nearly all actives have a fitted effect of over 60% in size
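AlphaScreen proximity signal between nickel-chelate acceptor and streptavidin donor beads (final 10 ug/mL) reports binding of 50 nM L3MBTL1 to 75 nM biotin-H3 K9me1 peptide; complex incubated with compounds 30 min at room temperature; cefsulodin titration as control.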
BAZ2B inh: inhibitors of human BAZ2B bromodomain; actives 4.4% (n = 360,000); Q9UIF8; Potency, µM (titrated, usually from 114 µM), actives largely listed as inhibitors; AID 504333; AlphaScreen BAZ2B-H3K14Ac peptide displacement; also: nearly all actives have a fitted effect of over 60% in size
Target sequence (Q9UIF8 whole entry, looked up): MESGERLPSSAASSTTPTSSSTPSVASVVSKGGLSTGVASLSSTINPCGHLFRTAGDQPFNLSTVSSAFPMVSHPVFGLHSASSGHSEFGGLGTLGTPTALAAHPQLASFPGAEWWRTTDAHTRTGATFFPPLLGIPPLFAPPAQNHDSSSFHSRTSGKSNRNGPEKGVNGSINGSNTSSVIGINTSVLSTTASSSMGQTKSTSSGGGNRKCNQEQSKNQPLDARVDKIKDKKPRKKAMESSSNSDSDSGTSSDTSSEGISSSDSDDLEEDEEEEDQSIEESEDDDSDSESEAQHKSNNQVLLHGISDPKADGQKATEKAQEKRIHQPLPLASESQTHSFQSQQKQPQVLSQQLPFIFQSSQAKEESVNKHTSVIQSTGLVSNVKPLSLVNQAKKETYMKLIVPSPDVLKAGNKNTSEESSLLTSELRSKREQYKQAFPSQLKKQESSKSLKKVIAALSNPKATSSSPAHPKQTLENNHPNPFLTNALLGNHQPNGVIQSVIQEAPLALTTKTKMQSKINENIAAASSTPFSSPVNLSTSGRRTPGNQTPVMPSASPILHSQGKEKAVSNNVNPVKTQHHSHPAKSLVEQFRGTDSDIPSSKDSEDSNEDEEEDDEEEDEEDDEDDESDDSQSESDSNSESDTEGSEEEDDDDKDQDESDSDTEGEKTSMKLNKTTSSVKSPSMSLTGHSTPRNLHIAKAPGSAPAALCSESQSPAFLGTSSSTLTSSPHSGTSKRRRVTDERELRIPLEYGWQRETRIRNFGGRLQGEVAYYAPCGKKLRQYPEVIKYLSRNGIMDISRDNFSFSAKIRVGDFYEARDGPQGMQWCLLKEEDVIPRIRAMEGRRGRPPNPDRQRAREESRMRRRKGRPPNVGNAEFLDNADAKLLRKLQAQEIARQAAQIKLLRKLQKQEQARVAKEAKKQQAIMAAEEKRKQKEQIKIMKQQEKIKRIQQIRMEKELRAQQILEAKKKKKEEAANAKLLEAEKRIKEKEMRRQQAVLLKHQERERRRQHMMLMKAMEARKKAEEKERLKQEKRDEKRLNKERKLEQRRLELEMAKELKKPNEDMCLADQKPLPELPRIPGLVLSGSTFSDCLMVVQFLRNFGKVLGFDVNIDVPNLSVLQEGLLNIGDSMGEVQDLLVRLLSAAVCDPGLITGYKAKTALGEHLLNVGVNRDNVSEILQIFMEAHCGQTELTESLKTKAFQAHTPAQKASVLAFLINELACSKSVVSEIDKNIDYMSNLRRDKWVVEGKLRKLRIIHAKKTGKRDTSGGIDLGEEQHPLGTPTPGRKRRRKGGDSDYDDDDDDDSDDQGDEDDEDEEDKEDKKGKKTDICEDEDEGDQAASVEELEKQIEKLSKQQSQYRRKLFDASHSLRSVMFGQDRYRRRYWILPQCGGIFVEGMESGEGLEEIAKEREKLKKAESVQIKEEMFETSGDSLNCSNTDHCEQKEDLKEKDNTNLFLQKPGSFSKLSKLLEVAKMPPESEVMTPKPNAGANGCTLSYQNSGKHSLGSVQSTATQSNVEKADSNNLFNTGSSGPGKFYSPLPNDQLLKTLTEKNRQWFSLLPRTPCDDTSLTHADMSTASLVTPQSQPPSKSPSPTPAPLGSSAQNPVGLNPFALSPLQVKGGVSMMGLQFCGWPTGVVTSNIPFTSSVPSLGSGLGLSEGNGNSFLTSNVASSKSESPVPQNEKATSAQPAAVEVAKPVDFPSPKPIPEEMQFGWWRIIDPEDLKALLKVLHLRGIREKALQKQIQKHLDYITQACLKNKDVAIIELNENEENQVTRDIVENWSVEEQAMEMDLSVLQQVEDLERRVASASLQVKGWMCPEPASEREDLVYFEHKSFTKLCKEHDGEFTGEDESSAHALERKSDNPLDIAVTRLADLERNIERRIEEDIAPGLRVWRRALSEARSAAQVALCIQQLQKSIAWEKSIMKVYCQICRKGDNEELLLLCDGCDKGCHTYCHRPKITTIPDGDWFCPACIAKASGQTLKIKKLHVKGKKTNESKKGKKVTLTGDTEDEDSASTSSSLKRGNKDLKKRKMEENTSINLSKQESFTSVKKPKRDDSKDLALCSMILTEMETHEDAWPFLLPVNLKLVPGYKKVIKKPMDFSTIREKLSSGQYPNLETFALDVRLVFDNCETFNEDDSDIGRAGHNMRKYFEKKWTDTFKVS
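BAZ2B 50 nM plus b-H3(5-23)K14Ac 50 nM, PBS pH 7.4/0.01% Tween-20, 30 min RT; compound added (max 110 uM), 30 min RT; streptavidin donor/Ni-chelate acceptor beads 10 ug/mL final, 20 min dark; AlphaScreen read.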
HP1b binding inh: inhibitors of HP1-beta chromodomain binding to methylated histone tails | P83916 | AlphaScreen HP1-beta / biotin-H3K9me3 peptide binding | Potency, µM (titrated, usually from 114 µM), most hits filed as inhibitors | actives 0.56% (n = 390,000); also: nearly all actives have a fitted effect of over 70% in size
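Compound inhibition of the preformed complex between 50 nM HP1-beta and 50 nM biotinylated H3K9me3 peptide was read by AlphaScreen. Buffer was PBS pH 7.4 with 0.01% Tween-20. Incubations ran 30 min at room temperature, with 10 ug/mL donor/acceptor beads.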
Sfp inh: blocks B. subtilis Sfp PPTase activity. Biochemical Sfp PPTase activity, qHTS. Q9F4F7. Potency, µM, most hits filed as inhibitors. actives 3.5% (n = 310,000);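 also: the enzyme is Sfp with the accession as filed and its product quenches rhodamine fluorescence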
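Compounds were incubated with enzyme (final 15 nM) for 15 min at room temperature before substrate addition started the reaction. Fluorescence at 525 nm excitation, 598 nm emission was recorded immediately and after 30 minutes.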
G9a inh: inhibitors of human histone lysine methyltransferase G9a; Q96KQ7; G9a H3K9 monomethylation, AlphaScreen, 2 h; Potency, µM (titrated, usually from 102 µM), most hits filed as inhibitors; actives 8.8% (n = 350,000); AID 504332; also: nearly all actives have a fitted effect of over 75% in size
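AlphaScreen read-out: biotin-H3K9 peptide (500 nM) methylation by 20 nM enzyme with 20 uM SAM, 2 h at room temperature after 15 min compound preincubation; anti-monomethyl H3K9 antibody plus donor/acceptor beads, 10 min dark.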
12-hLO cuvette: 12-hLO (human) inhibition, 8HQ series round 1 | shares compounds with BAZ2B inh | purified 12-hLO, cuvette UV 234 nm product formation | Potency, µM, hits mostly inhibitors | actives 60% (n = 35);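 active = compounds that slowed 12-hLO product formation enough to yield a measured IC50 potency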
JMJD2E inh-1: inhibitors of human JMJD2E demethylase, 8HQ series round 1; shares compounds with BAZ2B inh; JMJD2E demethylase, FDH-coupled NADH fluorescence; Potency, µM (doses to about 57 µM), actives largely listed as inhibitors; actives 89% (n = 130)
JMJD2E inh-2: JMJD2E (human) demethylase inhibition, confirmation; shares compounds with JMJD2A Tudor; Recombinant JMJD2E, FDH-coupled NADH fluorescence (FDH is formaldehyde dehydrogenase); Potency, µM (titrated, usually from 56.8 µM), usual class: inhibitors; actives 93% (n = 140)
FDH inh: blocks Pseudomonas putida formaldehyde dehydrogenase, flagging JMJD2E artifacts. shares compounds with JMJD2A Tudor. FDH enzyme assay, NADH fluorescence kinetic. actives 10% (n = 140). Potency, µM (titrated, usually from 56.7 µM), actives largely listed as inhibitors
JMJD2E MS inh: inhibitors of human JMJD2E demethylase | shares compounds with JMJD2A Tudor | recombinant JMJD2E demethylation, MALDI-TOF-MS | Potency, µM, usual class: inhibitors | actives 90% (n = 45);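 active = compounds whose IC50 for blocking JMJD2E demethylation is below 100 µM; inconclusive = dose dependent effect but IC50 above 100 µM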
Hits are given with their value; . = inactive; ? = inconclusive; / = no result given; [ ] = another dose, or the depositor's remark. Compounds with a hit are over-represented: about 12% of the library has one in this group of screens. Unless noted, calls follow the shape of the dose curve; as a rule, active = well fitted curve in the direction sought with a large enough effect; inconclusive = small, poorly fitted or top-dose-only effect, or another doubt; inactive = no such curve, though single readings can be large; an effect the other way counts as inactive or inconclusive.

SMILES | JMJD2A Tudor | L3MBTL1 block | BAZ2B inh | HP1b binding inh | Sfp inh | G9a inh | JMJD2E inh-1 | JMJD2E inh-2 | FDH inh | others
CCc1cc2c(cc3c(=O)n(CC(=O)NCc4cc(Br)ccc4OC)ncn32)s1 | . | / | . | . | / | . | / | / | /
OCCNc1nc(Nc2ccccc2)nc2ccccc12 | . | .[11.4 µM] | . | . | . | ? | / | / | /
CCN(CC)N=Nc1ccc(S(=O)(=O)N2CCSC2C(=O)O)cc1 (stereo not drawn) | . | . | . | . | . | . | / | / | /
CCc1c(C)nc(N2CCOCC2)[nH]c1=O | . | . | . | . | . | . | / | / | /
CCC(=O)NC(c1cccs1)c1cc(Cl)c2cccnc2c1O (stereo not drawn) | . | . | . | . | . | . | 12.6µM | 12.6µM | . | 12-hLO cuvette=1µM
CCC(=O)NC(c1ccc(C)cc1)c1cc([N+](=O)[O-])c2cccnc2c1O (stereo not drawn) | 22.4µM | 22.4µM | 3.98µM | . | ? | ? | 12.6µM | 12.6µM | . | 12-hLO cuvette=2.3µM
Oc1ccc(/C=C/c2ccccc2)c2cccnc12 | ? | / | / | / | / | / | 10µM | 4.08µM | . | JMJD2E MS inh=24.3
CCCOc1ccc(C(=O)c2nc3c(n2O)CCCCC3)cc1 | ? | / | . | . | . | .[12.7 µM] | / | / | /
Cc1ccc(C2=NNC(c3cccc(F)c3)S2)cc1 (stereo not drawn) | . | / | . | . | . | ? | / | / | /
Oc1ccc(CNc2cccc(F)c2)c2cccnc12 | 56.2µM | / | / | / | / | / | 1.12µM | 1.12µM | . | JMJD2E MS inh=14.5
CCOc1ccc(Nc2cc(C)nc3nncn23)cc1 | . | / | . | . | / | . | / | / | /
CN1CCN(C2CCN(Cc3ccc(O)c4ncccc34)CC2)CC1 | 44.7µM | 14.1µM | 8.91µM | . | / | .[2.33 µM] | 3.16µM | 3.16µM | .
CCC(=O)NC(c1ccc(C)cc1)c1ccc2cccnc2c1O (stereo not drawn) | 79.4µM | ? | 22.4µM | . | . | . | 12.6µM | 12.6µM | . | 12-hLO cuvette=.
COc1cc(OC)c(NC(=O)c2cc(C(C)=O)n3ccccc23)cc1Cl | . | / | . | . | / | . | / | / | /
Oc1cc(-c2ccc(N3CCCCC3)nc2)cc2cccnc12 | . | . | . | . | / | .[12.7 µM] | 25.7µM | 31.6µM | .
Oc1cc(-c2ccncc2)cc2cccnc12 | 44.7µM | 7.08µM | 2.82µM | . | / | .[12.7 µM] | 32.4µM | 15.8µM | . | JMJD2E MS inh=23.2
Oc1ccc(/C=C/c2ccccc2F)c2cccnc12 | ? | / | / | / | / | / | 11.2µM | 5.76µM | . | JMJD2E MS inh=37.4
Oc1ccc(CNc2ccc(F)cc2Cl)c2cccnc12 | 56.2µM | / | / | / | / | / | 5.76µM | 1.12µM | . | JMJD2E MS inh=16.1
CC(C)c1ccc(NC(=O)Cn2c(=O)n(Cc3nc(-c4ccccc4)no3)c(=O)c3cc4c(cc32)OCO4)cc1 | . | / | . | . | / | . | / | / | /
Oc1ccc(CNc2ccccc2Br)c2cccnc12 | 50.1µM | / | / | / | / | / | 3.55µM | 3.55µM | . | JMJD2E MS inh=24.1
C=CCn1c(O)c(N=NC(=O)CNC(=O)/C=C/c2ccc(OC)cc2)c2ccccc21 | . | . | . | . | . | / | / | / | /
CN1CCN(Cc2cc(COCc3ccccc3)c3cccnc3c2O)CC1 | 17.8µM | 14.1µM | 10µM | . | . | ? | 6.31µM | 6.31µM | .
O=C(O)c1cc(Br)c(O)c2ncccc12 | / | / | / | / | / | / | 0.0073µM | ? | .
O=[N+]([O-])c1ccc(S(=O)(=O)Nc2ccc(-c3ccc(N4CCOCC4)nn3)cc2)cc1 | . | . | . | . | / | .[2.33 µM] | / | / | /
O=S(=O)(c1ccc2c(c1)OCCO2)N1CCN(S(=O)(=O)c2ccc(F)c(F)c2F)CC1 | . | / | / | / | / | / | / | / | /

Assay outcomes: PubChem, National Center for Advancing Translational Sciences (NCATS)
